Records with an inconclusive call do not appear. A number with no mark means an inactive call. Calls come from the whole dose curve; as a rule, active = well fitted inhibition curve with a large enough effect; inconclusive = small, poorly fitted or top-dose-only effect; inactive = flat fitted curve, though single readings scatter.
Each compound was assayed against Calcium and integrin-binding protein 1 (Homo sapiens) (UniProt Q99828) (assay: Primary qHTS for Identification of Calcium Integrin Binding Protein 1 (CIB1) Competitor (AID 1508620;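 note: GST tagged CIB1 binding a fluorescein labelled alphaIIb integrin peptide tracer; top concentration of the series differs between compounds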)). Conditions: CIB1-GST / FITC-alphaIIb peptide fluorescence polarization; series mostly up to 114 µM; activity change, negative = inhibition: at the top concentration.
Sequence of Calcium and integrin-binding protein 1 (Homo sapiens) (Q99828 whole entry, looked up): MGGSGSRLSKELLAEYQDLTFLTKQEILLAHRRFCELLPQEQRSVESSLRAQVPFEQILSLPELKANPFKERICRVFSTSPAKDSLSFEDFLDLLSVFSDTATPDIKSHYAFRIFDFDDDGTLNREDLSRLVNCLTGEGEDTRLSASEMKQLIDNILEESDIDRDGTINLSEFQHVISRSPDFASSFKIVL
Method in brief: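 Fluorescence polarization competition: CIB1-GST (1 uM final) preincubated with compound 15 min at room temperature, then FITC-labeled alphaIIb peptide (100 nM final) added for another 15 min. Polarization read at Ex 480/Em 540.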
For `CC(=O)Nc1sc2c(c1-c1cccc3ccccc13)CCNC2`, the “activity change, negative = inhibition” value was 0.479%.
For `NC(=O)C1CCN(c2nc(-c3ccc4c(c3)OCCCO4)cs2)CC1`, the “activity change, negative = inhibition” value was -1.7% [at 384 µM].
`O=C(Nc1cc(C(F)(F)F)ccc1Cl)C(O)Cc1ccccc1` (stereo not given) was tested, and the “activity change, negative = inhibition” value was 0.177%.
For `Cc1ccc(OCCn2c(CCNC(=O)c3cccs3)nc3ccccc32)cc1`, the “activity change, negative = inhibition” value was 0.657%.
With `N#Cc1nc(Nc2cccc(Cl)c2)c2ncn(C3CCCC3)c2n1` the “activity change, negative = inhibition” value was 7.83%.
With `COc1cccc(C2c3c(ncn(-c4ccc(F)cc4)c3=N)Oc3ccc4ccccc4c32)c1` (stereo not given) the “activity change, negative = inhibition” value was 6.17%.
`Cc1cc(N[S+](=O)([O-])c2cc3c(cc2Cl)NC(=O)CO3)ccc1Cl` was tested, and the “activity change, negative = inhibition” value was -6.02%.
In the case of `COc1cccc(S(=O)(=O)N2CCN(S(=O)(=O)c3ccc4c(c3)OCCO4)CC2)c1`, the “activity change, negative = inhibition” value is reported as 1.72%.
In the case of `Brc1ccc(-c2csc(N3CCC(c4nn[nH]n4)CC3)n2)cc1`, the “activity change, negative = inhibition” value is reported as -17.9%.
In the case of `COc1cc(O)c(C(CC(=O)N2CCC(c3ccccc3)CC2)c2ccc3c(c2)OCO3)c(OC)c1` (stereo not given), the “activity change, negative = inhibition” value is reported as -0.653% [at 228 µM].
With `Cc1c(P(=S)(c2ccccc2)c2ccccc2)c2ccccc2n1C(=O)Cc1ccccc1` the “activity change, negative = inhibition” value was 0.757%.
With `COc1ccc(C2Nc3ccccc3C(=O)N2Cc2ccc(C(F)(F)F)cc2)cc1COc1ccc(NC(C)=O)cc1` (stereo not given) the “activity change, negative = inhibition” value was 1.78%.
In the case of `N#Cc1nc(NCC(F)F)c2ncn(-c3cccc(Cl)c3)c2n1`, the “activity change, negative = inhibition” value is reported as -3.86%.
For `N#Cc1ccccc1CCc1nc2ncc(Br)cc2[nH]1`, the “activity change, negative = inhibition” value was 7.28%.
`N=c1c2c(ccn1CCCc1ccccc1)Oc1ccc3ccccc3c1C2c1ccccc1` (stereo not given) was tested, and the “activity change, negative = inhibition” value was 7.15%.
For `COc1cc(-c2nc(Nc3ccc(F)c(F)c3)c3ccccc3n2)c(F)cn1`, the “activity change, negative = inhibition” value was 1.3%.
For `CCc1ccc(NC(=O)C(=O)NNC(=O)Cc2ccc(Cl)c(Cl)c2)cc1`, the “activity change, negative = inhibition” value was -5.49%.
For `O=C(Nc1nc2cc(C(F)(F)F)ccc2s1)c1ccc(-c2cccc([N+](=O)[O-])c2)o1`, the “activity change, negative = inhibition” value was 1.09%.
For `CCOC(=O)c1ccc(-n2cnc3cc(C(=O)N4CCCCC4)ccc32)cc1`, the “activity change, negative = inhibition” value was 2.92%.
In the case of `Cc1cc(C)n2ncc(C(=O)Nc3ccc(C)c(C)c3)c2n1`, the “activity change, negative = inhibition” value is reported as 5.65%.
`Cc1nc(C(C)N(C)c2ncnc3ccc(-c4ccc5c(c4)OCO5)cc23)cs1` (stereo not given) was tested, and the “activity change, negative = inhibition” value was -3.3%.
With `O=C1CCCC2=C1C(c1[nH]ncc1Cl)NC(=NCc1cccnc1)N2` (stereo not given) the “activity change, negative = inhibition” value was 1.94%.
For `COc1ccc(C2Nc3ccccc3C(=O)N2Cc2ccccc2)cc1OCc1ccc(NC(C)=O)cc1` (stereo not given), the “activity change, negative = inhibition” value was 1.35%.
In the case of `O=C(Cc1nnc(CNC(=O)c2ccccc2)s1)Nc1ccc(C(F)(F)F)cc1Cl`, the “activity change, negative = inhibition” value is reported as -0.0839%.
For `Cc1cc2c(s1)c1cnn(Cc3c(Cl)cccc3Br)c(=O)c1n2C`, the “activity change, negative = inhibition” value was 6.86%.
For `CN(CC(=O)O)c1ncnc2ccc(-c3ccc4c(c3)OCO4)cc12`, the “activity change, negative = inhibition” value was -6.89%.
In the case of `CCOc1ccccc1-c1nnc2n1N=C(c1c(OC)cccc1OC)CS2`, the “activity change, negative = inhibition” value is reported as 5.07%.
With `FC(F)(F)c1cccc(N2CCN(C(=S)Nc3cccnc3)CC2)c1` the “activity change, negative = inhibition” value was 0.253%.
`Cc1noc(C)c1-c1ccc2ncnc(NCc3ccc(F)cc3)c2c1` was tested, and the “activity change, negative = inhibition” value was 1.07%.
In the case of `Cc1cnc(-c2ccccc2C(C)C)nc1NCc1ccc(-c2cccnc2)cc1`, the “activity change, negative = inhibition” value is reported as 10.1%.
In the case of `O=C(CNC(=O)c1ccccc1)OC(CCc1ccccc1)C(=O)Nc1cc(C(F)(F)F)ccc1Cl` (stereo not given), the “activity change, negative = inhibition” value is reported as -2.73%.
For `Cc1ccc(N2CCN(S(=O)(=O)c3ccc4c(c3)CC(=O)N4)CC2)cc1`, the “activity change, negative = inhibition” value was 0.009% [at 228 µM].
`CC(=O)c1cc2c(s1)c1cnn(Cc3ccccc3F)c(=O)c1n2C` was tested, and the “activity change, negative = inhibition” value was 2.22%.
In the case of `CC(C)(C)OC(=O)NC1CCN(c2nc(-c3ccc(Br)cc3)cs2)CC1`, the “activity change, negative = inhibition” value is reported as 2.46%.
`Cc1cc(C)nc(NC(=S)N2CCN(c3nccc(C(F)(F)F)n3)CC2)c1` was tested, and the “activity change, negative = inhibition” value was -12.7%.
With `CC(=O)Nc1sc2c(c1-c1ccc3c(c1)CCO3)CCNC2` the “activity change, negative = inhibition” value was 1.43%.
In the case of `c1csc(CNc2ccc(N3CCOCC3)cc2)c1`, the “activity change, negative = inhibition” value is reported as -5.12%.
`Fc1ccc(-c2ccc(Nc3nc(-c4ccncc4)nc4ccccc34)cc2F)cc1` was tested, and the “activity change, negative = inhibition” value was 4.1%.
`Fc1ccccc1N1CCN(c2nc(-c3cccs3)nc3ccccc23)CC1` was tested, and the “activity change, negative = inhibition” value was -1.98%.
`Cc1ccc(S(=O)(=O)Nc2cccc(C(=O)Nc3nc(-c4ccccc4)cs3)c2)cc1` was tested, and the “activity change, negative = inhibition” value was 0.0023%.

Reference: PubChem BioAssay (NCATS)
% is set by controls: 0 for no effect and ±100 for the full control effect.
